A short description of assay [1]: antimalarial activity against Dd2 strain (AID 2302;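 active = growth inhibition above 50% at the single 2 µM test dose, taken to imply half-maximal potency below 2 µM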;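 also: 0% = DMSO untreated growth and 100% = chloroquine plus artemisinin killed control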). Conditions: P. falciparum Dd2 in RBCs, LDH growth readout, 72 h; at 2 µM; active compounds read high.
Assay [2] can be described thus: human hepatoma cell viability loss – ATP luminescence, cytotoxicity control for P. falciparum antimalarial project, primary screen (AID 2303;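 active = inhibition above 50%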;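 also: 0% = DMSO wells and 100% = digitonin-killed cells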). The settings on record: HepG2 viability, 24-48 h, at 10 µM, active compounds read high.
Assay [3] addresses L-lactate dehydrogenase (Plasmodium falciparum (isolate CDC / Honduras)) (UniProt Q27743). The assay can be described thus: PfLDH activity inhibition – cell lysate, 3D7 strain, counter-screen for P. falciparum growth inhibition project (AID 2304).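 Also: 0% = vehicle and 100% = reference inhibitor.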 The settings on record: P. falciparum 3D7 crude extract, LDH APAD/NBT absorbance; at 2 µM; active compounds read high. On the technique in general: Counterscreens check selectivity or assay interference.

Assay [4] is described as follows: inhibition of 3D7 malaria parasite growth – strain 3D7 (AID 2306).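 Also: 0% = DMSO wells and 100% = chloroquine plus artemisinin control wells.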 The settings on record: P. falciparum 3D7 erythrocytic growth, LDH absorbance, 72 h; at 2 µM; active compounds read high.
Assay [5] concerns the target Calcium-dependent protein kinase 1 (Plasmodium falciparum (isolate 3D7)) (UniProt P62344). The assay can be described thus: PfCDPK1 kinase inhibitors, biochemical, TCAMS library (AID 1159585; cut-off not given, nearly all actives have IC50 up to about 0.98 µM;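 also: inhibitors leave more ATP so luminescence rises with inhibition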). Conditions: recombinant PfCDPK1, Kinase-Glo ATP depletion luminescence. (In general: Kinase-Glo measures the ATP left after a reaction by luminescence.)
For assay [6], the target named is Plasmodium falciparum protein kinase 6 (PK6, PF3D7_1337100) (UniProt Q8IDW1). Nature of the assay: PfPK6 kinase inhibitors, biochemical, TCAMS library (AID 1159586). Conditions: recombinant PfPK6, Kinase-Glo ATP depletion luminescence.
Sequence of Plasmodium falciparum protein kinase 6 (PK6, PF3D7_1337100) (Q8IDW1 1-305): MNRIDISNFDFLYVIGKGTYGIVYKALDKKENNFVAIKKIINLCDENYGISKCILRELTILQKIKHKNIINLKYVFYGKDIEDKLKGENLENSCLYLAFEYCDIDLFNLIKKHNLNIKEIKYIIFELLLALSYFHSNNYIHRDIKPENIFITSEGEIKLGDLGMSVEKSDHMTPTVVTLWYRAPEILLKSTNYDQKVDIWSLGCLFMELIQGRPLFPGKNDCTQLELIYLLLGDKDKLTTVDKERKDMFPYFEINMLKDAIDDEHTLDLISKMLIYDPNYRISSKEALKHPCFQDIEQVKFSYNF
In assay [7] the target is Protein kinase 7 (PK7), Plasmodium falciparum 3D7 (PF3D7_0213400) (UniProt Q7YTF7). The assay can be described thus: inhibition of Plasmodium PK7 catalytic activity – biochemical, TCAMS antimalarial set, Kinase-Glo luminescence (AID 1159587). Conditions: recombinant PfPK7, Kinase-Glo ATP depletion luminescence.
Sequence of Protein kinase 7 (PK7), Plasmodium falciparum 3D7 (PF3D7_0213400) (Q7YTF7 1-343): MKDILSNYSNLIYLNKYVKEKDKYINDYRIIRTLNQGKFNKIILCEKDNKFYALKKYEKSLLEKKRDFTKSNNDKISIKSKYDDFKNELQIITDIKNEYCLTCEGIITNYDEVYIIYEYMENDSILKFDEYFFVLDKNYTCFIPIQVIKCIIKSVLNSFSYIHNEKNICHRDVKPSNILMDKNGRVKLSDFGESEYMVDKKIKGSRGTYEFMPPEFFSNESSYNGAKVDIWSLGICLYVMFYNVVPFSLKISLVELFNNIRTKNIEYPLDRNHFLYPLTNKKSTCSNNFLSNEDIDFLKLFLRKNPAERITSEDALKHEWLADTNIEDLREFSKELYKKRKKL
In assay [8] the target is Calcium-dependent protein kinase 4 (Plasmodium falciparum (isolate 3D7)) (UniProt Q8IBS5). Nature of the assay: PfCDPK4 kinase inhibitors, biochemical, TCAMS library (AID 1159588; cut-off not given, nearly all actives have IC50 up to about 0.91 µM). The settings on record: recombinant PfCDPK4, Kinase-Glo ATP depletion luminescence.
Sequence of Calcium-dependent protein kinase 4 (Plasmodium falciparum (isolate 3D7)) (Q8IBS5 whole entry, looked up): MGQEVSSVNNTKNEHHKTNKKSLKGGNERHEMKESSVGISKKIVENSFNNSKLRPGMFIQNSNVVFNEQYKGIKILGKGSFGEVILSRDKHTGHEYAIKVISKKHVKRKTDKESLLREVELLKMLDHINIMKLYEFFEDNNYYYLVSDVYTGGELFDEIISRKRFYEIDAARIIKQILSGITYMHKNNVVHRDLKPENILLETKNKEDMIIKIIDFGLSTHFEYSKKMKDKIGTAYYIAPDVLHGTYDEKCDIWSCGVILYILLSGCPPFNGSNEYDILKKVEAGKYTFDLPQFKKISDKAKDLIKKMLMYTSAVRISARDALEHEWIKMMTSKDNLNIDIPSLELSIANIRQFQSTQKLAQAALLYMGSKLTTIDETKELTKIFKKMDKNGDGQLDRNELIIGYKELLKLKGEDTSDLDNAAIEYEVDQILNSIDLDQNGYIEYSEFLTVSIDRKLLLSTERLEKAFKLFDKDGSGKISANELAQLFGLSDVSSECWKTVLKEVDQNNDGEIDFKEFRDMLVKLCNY

This note sets out measurements from PubChem BioAssay.

Values joined by “and” are separate entries in the source; they are usually repeats but may differ in a detail not shown here. Identical values can stand only once. Values without a mark were called inactive. For some assays here: Measured potencies and affinities stand elsewhere. Active and inactive are the calls of the source. Unless noted, no rule for the calls is given here.

Sequence of L-lactate dehydrogenase (Plasmodium falciparum (isolate CDC / Honduras)) (Q27743 whole entry, looked up): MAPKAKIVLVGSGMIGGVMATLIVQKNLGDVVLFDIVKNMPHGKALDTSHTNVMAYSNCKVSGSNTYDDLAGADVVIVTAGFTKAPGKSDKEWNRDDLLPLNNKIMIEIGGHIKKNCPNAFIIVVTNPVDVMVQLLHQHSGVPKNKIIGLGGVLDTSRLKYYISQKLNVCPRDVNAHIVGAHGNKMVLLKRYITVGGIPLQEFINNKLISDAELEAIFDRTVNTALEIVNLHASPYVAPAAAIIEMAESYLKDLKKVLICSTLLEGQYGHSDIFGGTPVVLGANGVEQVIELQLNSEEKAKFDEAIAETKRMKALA
Sequence of Calcium-dependent protein kinase 1 (Plasmodium falciparum (isolate 3D7)) (P62344 whole entry, looked up): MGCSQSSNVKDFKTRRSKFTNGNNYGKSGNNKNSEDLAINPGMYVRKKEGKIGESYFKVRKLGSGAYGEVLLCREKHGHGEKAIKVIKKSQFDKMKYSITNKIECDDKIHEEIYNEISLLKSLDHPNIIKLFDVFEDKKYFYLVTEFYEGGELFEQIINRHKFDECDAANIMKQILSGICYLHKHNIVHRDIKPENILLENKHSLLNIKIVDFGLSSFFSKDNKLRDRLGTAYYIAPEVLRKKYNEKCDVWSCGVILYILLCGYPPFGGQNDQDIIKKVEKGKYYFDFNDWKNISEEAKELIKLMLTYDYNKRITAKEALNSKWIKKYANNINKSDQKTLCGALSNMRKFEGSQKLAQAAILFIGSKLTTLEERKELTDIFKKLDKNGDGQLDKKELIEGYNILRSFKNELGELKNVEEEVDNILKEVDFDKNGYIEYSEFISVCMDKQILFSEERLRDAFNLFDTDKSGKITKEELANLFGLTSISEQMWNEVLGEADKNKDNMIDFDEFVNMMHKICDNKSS

As to `OC(CNC1CCCCC1)c1ccc(Cl)c(Cl)c1` (configuration not stated), the growth inhibition in assay [1] is 96% (active); in assay [4] it was 99% (active). The inhibition in assay [2] is 17%; in assay [3] it was -1%. Also, the result in assay [5], in assay [6], in assay [7] and in assay [8] was inactive.
As for `FC(F)(F)c1cccc(N2CCC(CN3CCC(c4c[nH]c5ccccc45)CC3)CC2)n1`, the growth inhibition in assay [1] was 10%; in assay [4], 84% (active). Further, the inhibition in assay [2] was 41%; in assay [3], -3%. Moreover, the outcome in assay [5], in assay [6], in assay [7] and in assay [8] was inactive.
Turning to `Oc1ccc(Cl)cc1CN1CCC(CCOC(c2ccccc2)c2ccc(Cl)cc2)CC1` (configuration not stated), the values for the growth inhibition in assay [1] and in assay [4] were 100% (active) and 98% (active), respectively. Further, the inhibition is 32% in assay [2] and 2% in assay [3]. Moreover, the result in assay [5], in assay [6], in assay [7] and in assay [8] was inactive.
With `CC[C@H]1CN2CC[C@@H]1C[C@H]2[C@H](O)c1cc(N2CCSCC2)nc2ccc(OC)cc12`, the growth inhibition is 98% (active) in assay [1] and 99% (active) in assay [4]. Besides, the inhibition in assay [2] was 2%; in assay [3], 1%. In addition, the outcome in assay [5], in assay [6], in assay [7] and in assay [8] was inactive.
In the case of `CCCN(CC(=O)NCCc1ccccc1)c1ccc(C#N)c2ccccc12`, the growth inhibition was 39% in assay [1] and 92% (active) in assay [4]. The inhibition is 8% in assay [2] and -5% in assay [3]. The result in assay [5], in assay [6], in assay [7] and in assay [8] was inactive.
`Cc1[nH]c2ccccc2c1C1=CCN(CCN2CCCc3c(Br)cccc3C2=O)CC1`: the growth inhibition was 90% (active) in assay [1] and 95% (active) in assay [4]. Besides, the inhibition is 10% in assay [2] and -1% in assay [3]. Besides, the outcome in assay [5], in assay [6], in assay [7] and in assay [8] was inactive.
With `CCC1(C)CC(CCNCc2ccccc2O)(c2ccc(F)cc2)CCO1` (configuration not stated), the growth inhibition in assay [1] was 32%; in assay [4], 98% (active). Besides, the inhibition was 20% in assay [2] and 6% in assay [3]. Moreover, the result in assay [5], in assay [6], in assay [7] and in assay [8] was inactive.
Regarding `Cc1[nH]c2ccccc2c1C1=CCN(C[C@H]2C[C@@H]2C(=O)c2ccccc2)CC1`, the growth inhibition in assay [1] was 88% (active); in assay [4] it was 95% (active). The inhibition was 18% in assay [2] and -3% in assay [3]. In addition, the outcome in assay [5], in assay [6], in assay [7] and in assay [8] was inactive.
Take `OC(CNCc1ccccc1OC(F)F)c1cccc(C(F)(F)F)c1` (configuration not stated): the growth inhibition was 52% (active) in assay [1] and 97% (active) in assay [4]. Moreover, the inhibition in assay [2] is 2%; in assay [3], -2%. Also, the outcome in assay [5], in assay [6], in assay [7] and in assay [8] was inactive.
On to `Cc1[nH]c2ccccc2c1C1=CCN(CCCCC23CCCc4cccc(c42)NC3=O)CC1` (configuration not stated), for which the growth inhibition in assay [1] is 91% (active); in assay [4] it was 95% (active). Further, the inhibition in assay [2] is 9%; in assay [3], -4%. Besides, the outcome in assay [5], in assay [6], in assay [7] and in assay [8] was inactive.
Turning to `CC(Cc1ccc(SCCSc2ccccc2)cc1)NCC(O)c1cccc(Cl)c1` (configuration not stated), the growth inhibition in assay [1] is 96% (active); in assay [4], 98% (active). Further, the inhibition in assay [2] was 4%; in assay [3], -7%. Also, the result in assay [5], in assay [6], in assay [7] and in assay [8] was inactive.
`CC1(C)CCCN(C(=O)Cc2ccc3c(c2)CCCC3)C1CN1CC=CC1` (configuration not stated): the growth inhibition in assay [1] is 1%; in assay [4], 98% (active). Moreover, the inhibition is -3% in assay [2] and -1% in assay [3]. The outcome in assay [5], in assay [6], in assay [7] and in assay [8] was inactive.
Take `Cc1ccc(C[C@@H](C)NC[C@H](O)c2cccc(C(F)(F)F)c2)cc1`: the growth inhibition is 79% (active) and 97% (active) in assay [1]; 101% (active) and 99% (active) in assay [4]. Moreover, the inhibition was 10% and 6% in assay [2]; -4% and 1% in assay [3]. For the same compound, the outcome in assay [5], in assay [6], in assay [7] and in assay [8] was inactive.
For the compound `O=C(NC1CCC(CN2CCC(c3c[nH]c4ccccc34)CC2)CC1)c1[nH]c(=O)[nH]c(=O)c1F` (configuration not stated), the growth inhibition is 59% (active) in assay [1] and 99% (active) in assay [4]. The inhibition in assay [2] was 5%; in assay [3] it was -2%. Moreover, the outcome in assay [5], in assay [6], in assay [7] and in assay [8] was inactive.
Regarding `Cc1cc(NC(=O)[C@H](CC(C)C)Nc2ccc(C#N)c3ccccc23)ccc1F`, the growth inhibition in assay [1] is 88% (active); in assay [4], 95% (active). Besides, the inhibition in assay [2] was 35%; in assay [3], 3%. The result in assay [5], in assay [6], in assay [7] and in assay [8] was inactive.
`COc1cc(CC(C)NCC(O)c2cccc(C(F)(F)F)c2)ccc1OCc1ccccc1` (configuration not stated): the growth inhibition is 71% (active) in assay [1] and 93% (active) in assay [4]. Further, the inhibition in assay [2] and in assay [3] was 2% throughout. The result in assay [5], in assay [6], in assay [7] and in assay [8] was inactive.
As for `CCCCCC(C)C(C)c1cc(O)c2c3c(c(=O)oc2c1)CN(Cc1ccccc1)CC3` (configuration not stated), the growth inhibition in assay [1] was 47%; in assay [4], 99% (active). In addition, the inhibition in assay [2] is 4%; in assay [3], -2%. The outcome in assay [5], in assay [6], in assay [7] and in assay [8] was inactive.
Regarding `CCOc1ccc2nccc([C@@H](O)[C@@H]3C[C@@H]4CCN3C[C@@H]4CC)c2c1`, the growth inhibition in assay [1] was 99% (active) and 51% (active); in assay [4] it was 98% (active) and 99% (active). For the same compound, the inhibition in assay [2] was 24% and 1%; in assay [3] it was 2% and -2%. Besides, the outcome in assay [5], in assay [6], in assay [7] and in assay [8] was inactive.
Turning to `COC(C(=O)OCCC1CCCN1C)(c1ccccc1)c1ccccc1` (configuration not stated), the growth inhibition in assay [1] is 9%; in assay [4], 98% (active). The inhibition in assay [2] was 6%; in assay [3] it was 2%. In addition, the outcome in assay [5], in assay [6], in assay [7] and in assay [8] was inactive.

What is called inhibition is the change of the read-out against control, counted positive when it falls.
